Results taken from article PMC4552634, “A New Set of Chemical Starting Points with Plasmodium falciparum Transmission-Blocking Potential for Antimalarial Drug Discovery” (PLoS ONE, 2015).
In all, about 13,000 compounds went through this assay and about 3,200 (25%) showed an effect of 50% or more. This is one part of the list.

Tested on: P. falciparum stage V gametocytes
Set-up: BacTiter-Glo ATP luminescence viability of purified stage V gametocytes in 384-well plates, per cent inhibition versus DMSO
Conditions: 48 h, 5 µM; inhibitor

Compound | % Inhibition [%]
Cc1[nH]c(C)c(Cc2ccc(Oc3ccc(OC(F)(F)F)cc3)cc2)c(=O)c1Br [TCMDC-134530] | -23.78
Cn1nc(-c2cccc(CNC3CCc4ccccc43)c2)c2cnc(NCCCN3CCCC3)nc21 (stereo not drawn) [TCMDC-135034] | 78.32
COc1ccccc1C(=O)Nc1cccc(N2CCC(NCc3ccc(-n4cccn4)cc3)CC2)c1 [TCMDC-124643] | 0.3581
COc1cc(C(=O)Nc2cccc(-c3cn4cccc(C)c4n3)c2)cc(OC)c1OC [TCMDC-123644] | 23.2
Cl.c1ccc2c(Nc3ccc(Oc4ccc(Nc5c6ccccc6nc6ccccc56)cc4)cc3)c3ccccc3nc2c1 [TCMDC-124284] | 101.1
Cc1c(F)cc(C(=O)NC2CC2)cc1-c1ccc2c(cnn2S(=O)(=O)c2ccc(F)c(F)c2)c1 [TCMDC-135239] | 15.38
Cc1csc2nc(-c3ccccn3)nc(Nc3ccc4ncsc4c3)c12 [TCMDC-138923] | 100.3
Cc1ccc(Nc2nc3cc(N(C)c4ccnc(Nc5cccc(CS(C)(=O)=O)c5)n4)ccc3o2)cc1 [TCMDC-141956] | -42.21
COc1ccc(-c2ccc(CNC(=O)c3cccc(C#N)c3)c(F)c2)cc1CN1CCCN(C)CC1 [TCMDC-133367] | 3.232
N=c1c2c(n(Cc3ccccc3)c3c1CCC3)CCCC2 [TCMDC-124229] | -1.262
COc1ccc(Nc2ccnc3cc(-c4ccccn4)ccc23)cc1OC [TCMDC-138207] | -27.22
COc1cc(Br)c(S(=O)(=O)n2cc(CN3CCC(N)CC3)c3cc(Cl)ccc32)cc1OC [TCMDC-136384] | 95.22
Nc1cccc(CNCc2cccc(-c3ccc(-c4nc5ccccc5[nH]4)s3)c2)c1.O=C(O)C(F)(F)F [TCMDC-132926] | -42.76
CN(C)c1ccc(C=C2SC(=O)NC2=Nc2ccccc2)cc1 [TCMDC-123738] | 34.75
COc1ccc(NC(=O)[C@H](Cc2ccccc2)Nc2cc(C)nc(NCCc3ccccc3OC)n2)cc1 [TCMDC-134801] | 16.26
COc1cccc(Nc2c(C(N)=O)cnc3ccc(-c4ccc([S+](C)[O-])cc4)cc23)c1 (centres unmarked) [TCMDC-135184] | 93.94
O=S(=O)(NCCN1CCCC1)c1ccc(-c2ccc(CNC3Cc4ccccc4C3)cc2)cc1 [TCMDC-132229] | 60.05
Cc1ccc(C(NC(=O)c2ccccc2)c2ccc3cccnc3c2O)cc1 (centres unmarked) [TCMDC-125552] | 16.34
Cn1c(=N)cc(-c2cccc(I)c2)c2c(=O)[nH]c(N)nc21 [TCMDC-137835] | 7.838
COc1cccc(-c2cc(C(=O)Nc3cc(Oc4ccc(O)cc4)cc([N+](=O)[O-])c3)on2)c1 [TCMDC-125290] | -10.41
CCn1c(Sc2ccc([N+](=O)[O-])c(C#N)c2)nnc1-c1ccc(Cl)cc1 [TCMDC-135235] | 96.27
O=C(NC1CCCCC1)N(Cc1ccccc1-c1ccc(CNCCc2ccccc2)cc1)C1CCN(Cc2ccccc2)CC1 [TCMDC-140625] | 106.9
Nc1cccc(CNCc2ccc(-c3ccc(-c4nc5ccccc5[nH]4)s3)cc2)c1 [TCMDC-132927] | -10.94

Compound | % Inhibition [%]
Cc1cccc(Nc2nc(N)c3ccccc3n2)c1.Cl [TCMDC-123639] | -2.53
CCCCn1c(=N)c(C(=O)NCc2cccnc2)cc2c(=O)n3cccc(C)c3nc21 [TCMDC-124382] | 12.6
CN1CCC(c2ccc(NC(=O)c3ccc(-c4cccc(C(F)(F)F)c4)o3)cc2)CC1 [TCMDC-134195] | 6.508
c1ccc(-c2[nH]ncc2Nc2ccnc3ccccc23)nc1 [TCMDC-138641] | -8.718
CN1CCN(Cc2ccc(OCc3cccc(COc4ccc(CN5CCN(C)CC5)cc4I)c3)c(I)c2)CC1 [TCMDC-137239] | 60.02
CCOC(=O)C1CCN(CCCNC(=O)/C(=C/C=C/c2cc3cc(Cl)c(Cl)cc3[nH]2)OC)CC1 [TCMDC-139356] | -1.751
Cc1cccc2nc(-c3ccc(-c4cccc(CN5CC(C)OC(C)C5)c4)s3)[nH]c12.O=C(O)C(F)(F)F (stereo not drawn) [TCMDC-133832] | -9.101
O=C(N[C@H]1CCN(CCc2ccc(O[C@H]3CCNC3)c(Cl)c2)C1)c1ccc(Cl)c(Cl)c1 [TCMDC-141068] | 47.4
CN(CCCCCNC(=O)/C=C/c1ccc(Cl)c(Cl)c1)CCc1c[nH]c2ccccc12 [TCMDC-139327] | -26.77
Oc1ccc(Nc2ccnc3cc(Cl)ccc23)cc1 [TCMDC-125528] | -45.78
CN(c1ccc(NC(=O)c2ccc(F)cc2)cc1)C1CCN(Cc2cccc(F)c2)C1 (centres unmarked) [TCMDC-135003] | -17.16
CC(C)CCN1CCCN(Cc2cccc(C(=O)Nc3ccc(C(C)(C)C)cc3)c2)CC1 [TCMDC-136605] | -26.48
CC(C)CNCc1cccc(-c2ccc(CNc3ccc4ncccc4c3)cc2)c1 [TCMDC-140722] | 48.08
CSC1=NC(=Nc2ccccc2C)C2(CCC(C(C)(C)C)CC2)N1c1ccccc1Cl (stereo not drawn) [TCMDC-124136] | 53.76
CCCNC(=O)C1Cc2cc(OC)c(OC)cc2C2(N1)C(=O)N(Cc1cccc(OC)c1)c1ccccc12 (centres unmarked) [TCMDC-141464] | 26.41
CC(=O)Nc1ccc(CN2CCC(NC(=O)c3ccc(-c4cccc(Cl)c4)s3)CC2)cc1 [TCMDC-134334] | 14.56
Cc1ccc(-n2c(C)cc(C(=O)CN3C(=O)NC(Cc4ccccc4)C3=O)c2C)cc1 (centres unmarked) [TCMDC-123563] | -21.41
Cc1cccc(-c2nc(Nc3ccncc3)c3cc(N(C)C)ccc3n2)n1 [TCMDC-135308] | 101.1
O=C(O)CCSc1ncnc2nc[nH]c12 [TCMDC-125870] | -3.326
CN1CCN(c2ccnc3ccc(NC(=O)Nc4cccc5c(Br)cccc45)cc23)CC1 [TCMDC-139347] | 3.223
C=CCOC(=O)N1CCC(CNCc2ccc(-c3cccc(-c4nc5ccccc5[nH]4)c3)cc2)C1.O=C(O)C(F)(F)F (stereo not drawn) [TCMDC-132566] | 89.86
CCC1CCc2cc(N)cc(-c3nc4c(c(C)nn4CC)c(=O)[nH]3)c2O1 (centres unmarked) [TCMDC-131857] | 1.879
O=C(Nc1ccc(C(=O)N2CCN(CCN3CCN(c4cccc(C(F)(F)F)c4)CC3)CC2)cc1)c1ccc(C(F)(F)F)cc1 [TCMDC-138148] | -21.85

Compound | % Inhibition [%]
Cc1cc(NCCC(=O)Nc2ccccc2)nc(NCCc2cccnc2)n1 [TCMDC-134880] | 47.41
CS(=O)(=O)Nc1ccc2[nH]cc(C3CCN(CC4CCC(NC(=O)/C=C/c5ccc(Cl)c(Cl)c5)CC4)CC3)c2c1 (centres unmarked) [TCMDC-139641] | -16.95
CC[C@H]1CN2CC[C@@H]1C[C@H]2[C@H](O)c1cc(N2CCCC(C)(C)C2)nc2ccc(OC)cc12 [TCMDC-141423] | 67.35
CN(C)Cc1cccc2[nH]c(-c3csc(Cc4cc(Cl)ccc4OCc4ccccc4)n3)nc12 [TCMDC-132174] | 97.26
NCCc1cccc(-c2cnc3[nH]cc(-c4ccc(C(=O)O)cc4)c3c2)c1.O=C(O)C(F)(F)F [TCMDC-136363] | -2.826
CCCC1N=C(N)N=C(N)N1c1cccc(C(F)(F)F)c1 (centres unmarked) [TCMDC-131298] | -25.37
COC(=O)c1ccc(CC(C)NCC(O)c2cccc(C(F)(F)F)c2)cc1F (centres unmarked) [TCMDC-131519] | 6.156
Cc1c(C(=O)NC2CCC(CN3CCC(c4c[nH]c5ccccc45)CC3)CC2)cnn1-c1c(Cl)cc(Cl)cc1Cl (centres unmarked) [TCMDC-140357] | 8.343
COc1ccc(CCNCC(O)COc2nccc3c(S(=O)(=O)N4CCCNCC4)cccc23)cc1OC (centres unmarked) [TCMDC-132101] | 25.52
O=S(=O)(NCCN1CCCC1)c1ccc(-c2cccc(CNCc3ccc(F)cc3)c2)cc1F [TCMDC-132275] | 25.81
CNCCNCc1cccc(-c2ccc(-c3nc4cccc(C)c4[nH]3)s2)c1.O=C(O)C(F)(F)F [TCMDC-132835] | 98.35
CCN1CCN(CCCNc2ccnc3cc(Cl)ccc23)CC1 [TCMDC-137588] | 6.527
Cc1ccc(CN2CCCN(Cc3cccc(C(=O)Nc4ccc(C(C)(C)C)cc4)c3)CC2)s1 [TCMDC-135991] | -86.63
O=C(NCc1ccccc1)C1Cc2c([nH]c3ccc(Br)cc23)C2(CCN(Cc3ccccc3)CC2)N1 (centres unmarked) [TCMDC-141183] | 77.73
N#Cc1ccc(-c2nc(CO)c(C(=O)NCCCCN3CCC(c4ccc5c(c4OCC(N)=O)CCCC5)CC3)s2)cc1 [TCMDC-138872] | -1.012
OC(CNc1ccnc(Nc2cccc(Cl)c2)n1)c1cccc(C(F)(F)F)c1 (stereo not drawn) [TCMDC-136586] | -39.19
O=C(Nc1cccc(CN2CCCN(Cc3ccc(O)cc3)CC2)c1)c1ccc2ccccc2c1 [TCMDC-141857] | 26.89
OC(c1ccc2ccccc2c1)C1CN(CCc2ccccc2)CCC1(O)c1ccccc1 (centres unmarked) [TCMDC-131995] | 4.082
CNC(=O)c1cnc(Nc2ccc(OCC(O)CN(C)C)cc2)nc1Nc1cccc([N+](=O)[O-])c1 (stereo not drawn) [TCMDC-141392] | 55.28
Cc1nc2ccccc2c(=O)n1NCc1ccc(Cl)c(Cl)c1 [TCMDC-131405] | 15.32
COc1ccc(CNCc2cccc(-c3ccc(-c4nc5ccc(C(F)(F)F)cc5[nH]4)cc3)c2)cc1 [TCMDC-132723] | -32.29
CCN(CC)C(=O)C1CCN(C(C(=O)N2CCN(CC(=O)N3CCCC3)CC2)c2cc3ccccc3o2)CC1 (centres unmarked) [TCMDC-141126] | -9.75
